Test results taken from PubChem BioAssay AID1159580 (chemical genetic matrix, 2015).
“And” between values parts separate entries of the source, which are not always exact repeats. Equal values may be shown once. About 2,000 (36%) of roughly 5,500 compounds were called active. Not shown: some 18% with an inconclusive outcome. No stated cut-off is given here; in the data, active means normalized growth mostly below about 0.91 (no sharp cut-off); inconclusive means no clear call, values can overlap the other calls; inactive means mostly above about 0.92. This is one part of the list.

Test: chemical genetic growth profiling, strain panel (AID 1159580);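 further: tested at 20 µM; growth read once vehicle control cultures reached saturation at 30 °C; 1 = growth at the plate median or of vehicle wells; lower values mean less growth of the strain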
Settings: S. cerevisiae deletion strains, growth OD

Measured: normalized growth

COc1cc(C)c(C(=O)Oc2cc(C)c(C(=O)O)c(O)c2C)c(OC)c1C
active: locus YDR392W, strain spt3, active compounds read low 0.479 | locus YER155C, strain BEM2 (second series), active compounds read low 0.708 | locus YHR079C, strain IRE1, active compounds read low 0.845 | locus YJL129C, strain trk1, active compounds read low 0.867 | locus YLR113W, strain HOG1, active compounds read low 0.557 | locus YLR320W, strain mms22, active compounds read low 0.859 | locus YMR205C, strain PFK2, active compounds read low 0.852 | locus YNL071W, strain lat1, active compounds read low 0.869 | locus YOR231W, strain MKK1, active compounds read low 0.777
inactive: locus YAL021C, strain ccr4, active compounds read low 1.01 | locus YAL026C, strain drs2, active compounds read low 0.965 | locus YAL030W, strain snc1, active compounds read low 0.994 | locus YBL061C, strain skt5, active compounds read low 0.987 | locus YBR009C, strain hhf1, active compounds read low 0.91 | locus YBR021W, strain FUR4, active compounds read low 0.995 | locus YBR023C, strain chs3, active compounds read low 0.983 | locus YBR171W, strain sec66, active compounds read low 0.969 | locus YBR229C, strain ROT2, active compounds read low 0.993 | locus YBR231C, strain swc5, active compounds read low 0.98 | locus YBR279W, strain paf1, active compounds read low 0.995 | locus YCL011C, strain gbp2, active compounds read low 0.968 | locus YCL016C, strain dcc1, active compounds read low 0.986 | locus YCL029C, strain bik1, active compounds read low 1.02 | locus YCL061C, strain MRC1, active compounds read low 0.974 | locus YCL069W, strain vba3, active compounds read low 0.976 | locus YCR088W, strain abp1, active compounds read low 0.994 | locus YDL005C, strain med2, active compounds read low 0.992 | locus YDL035C, strain GPR1, active compounds read low 0.991 | locus YDL040C, strain nat1, active compounds read low 0.974 | locus YDL074C, strain BRE1, active compounds read low 0.982 | locus YDL101C, strain DUN1, active compounds read low 1.02 | locus YDL134C, strain PPH21, active compounds read low 1.02 | locus YDL185W, strain tfp1, active compounds read low 1.02 | locus YDL192W, strain arf1, active compounds read low 1 | locus YDR001C, strain nth1, active compounds read low 0.972 | locus YDR069C, strain doa4, active compounds read low 0.993 | locus YDR101C, strain arx1, active compounds read low 1.01 | locus YDR137W, strain rgp1, active compounds read low 0.906 | locus YDR159W, strain sac3, active compounds read low 0.89 | locus YDR162C, strain NBP2, active compounds read low 0.98 | locus YDR195W, strain ref2 0.966 | locus YDR297W, strain sur2, active compounds read low 0.988 | locus YDR318W, strain mcm21, active compounds read low 1 | locus YDR334W, strain swr1, active compounds read low 1 | locus YDR335W, strain msn5, active compounds read low 0.993 | locus YDR388W, active compounds read low 1.01 | locus YDR502C, strain sam2, active compounds read low 1 | locus YEL003W, strain gim4, active compounds read low 0.968 | locus YEL037C, strain rad23, active compounds read low 0.982 | locus YEL061C, strain CIN8 (second series), active compounds read low 0.982 | locus YEL061C, strain CIN8, active compounds read low 1 | locus YER015W, strain faa2, active compounds read low 0.99 | locus YER016W, strain bim1, active compounds read low 0.984 | locus YER110C, active compounds read low 1.02 | locus YER111C, strain swi4, active compounds read low 0.97 | locus YER155C, strain BEM2, active compounds read low 1 | locus YER167W, strain BCK2, active compounds read low 0.999 | locus YFR010W, strain ubp6, active compounds read low 0.991 | locus YGL078C, strain dbp3, active compounds read low 0.986 | locus YGL086W, strain mad1, active compounds read low 1.02 | locus YGL167C, strain pmr1, active compounds read low 0.964 | locus YGL173C, strain kem1, active compounds read low 0.975 | locus YGL227W, strain vid30, active compounds read low 0.969 | locus YGL240W, strain doc1, active compounds read low 0.941 | locus YGL248W, strain PDE1, active compounds read low 1.01 | locus YGL253W, strain hxk2, active compounds read low 0.949 | locus YGR078C, strain PAC10, active compounds read low 0.992 | locus YGR135W, strain pre9, active compounds read low 1 | locus YGR252W, strain gcn5, active compounds read low 0.905 | locus YHR013C, strain ard1, active compounds read low 0.887 | locus YHR027C, strain rpn1, active compounds read low 1 | locus YHR030C, strain SLT2, active compounds read low 1.02 and 0.932 | locus YHR079C, strain IRE1 (second series), active compounds read low 1.02 | locus YHR094C, strain hxt1, active compounds read low 1.01 | locus YHR129C, strain ARP1, active compounds read low 1.01 | locus YHR142W, strain chs7, active compounds read low 0.994 | locus YHR200W, strain rpn10, active compounds read low 1 | locus YIL066C, strain RNR3, active compounds read low 1 | locus YIL073C, strain SPO22, active compounds read low 1.06 | locus YIL125W, strain kgd1, active compounds read low 0.996 | locus YIR030C, strain dcg1, active compounds read low 1.01 | locus YJL092W, strain hpr5, active compounds read low 0.983 | locus YJL095W, strain BCK1 (second series), active compounds read low 0.988 | locus YJL095W, strain BCK1, active compounds read low 0.998 and 0.884 | locus YJL115W, strain asf1, active compounds read low 0.991 | locus YJL134W, strain LCB3, active compounds read low 1.01 | locus YJL154C, strain vps35, active compounds read low 0.979 | locus YJL164C, strain tpk1, active compounds read low 0.993 | locus YJL166W, strain qcr8, active compounds read low 0.953 | locus YJL168C, strain set2, active compounds read low 1 | locus YJL187C, strain SWE1 (second series), active compounds read low 1.03 | locus YJL187C, strain SWE1, active compounds read low 0.993 | locus YJR043C, strain POL32, active compounds read low 0.998 | locus YJR066W, strain TOR1, active compounds read low 0.975 | locus YJR075W, strain HOC1, active compounds read low 1.01 | locus YKL009W, strain mrt4, active compounds read low 0.992 | locus YKL068W, active compounds read low 1 | locus YKL085W, strain MDH1 (second series), active compounds read low 0.995 | locus YKL085W, strain MDH1, active compounds read low 0.995 | locus YKL160W, strain elf1, active compounds read low 0.991 | locus YKL190W, strain CNB1, active compounds read low 1.01 | locus YKR001C, strain vps1, active compounds read low 0.956 | locus YKR026C, strain gcn3, active compounds read low 0.979 | locus YKR091W, strain srl3, active compounds read low 0.981 | locus YLL001W, strain dnm1, active compounds read low 1 | locus YLL026W, active compounds read low 0.968 | locus YLL041C, strain sdh2, active compounds read low 0.982 | locus YLR027C, strain aat2, active compounds read low 0.991 | locus YLR039C, strain RIC1, active compounds read low 1.03 | locus YLR058C, strain SHM2, active compounds read low 1.01 | locus YLR102C, strain apc9, active compounds read low 1.02 | locus YLR221C, strain rsa3, active compounds read low 1.01 | locus YLR258W, strain gsy2, active compounds read low 0.947 | locus YLR262C, strain YPT6 (second series), active compounds read low 0.943 | locus YLR262C, strain YPT6, active compounds read low 1.03 | locus YLR268W, strain sec22, active compounds read low 1.03 | locus YLR330W, strain CHS5, active compounds read low 1.01 | locus YLR342W, strain FKS1 (second series), active compounds read low 0.985 | locus YLR342W, strain FKS1, active compounds read low 0.978 | locus YLR357W, strain rsc2, active compounds read low 0.94 | locus YLR370C, strain arc18, active compounds read low 0.999 | locus YLR371W, strain rom2, active compounds read low 1.02 | locus YLR384C, strain iki3, active compounds read low 0.992 | locus YLR418C, strain cdc73, active compounds read low 0.859 | locus YML016C, strain PPZ1, active compounds read low 1.01 | locus YML032C, strain rad52, active compounds read low 0.985 | locus YML120C, strain ndi1, active compounds read low 0.971 | locus YML124C, strain tub3, active compounds read low 1.01 | locus YMR058W, strain fet3, active compounds read low 0.984 | locus YMR078C, strain ctf18, active compounds read low 1 | locus YMR125W, strain sto1, active compounds read low 0.912 | locus YMR129W, active compounds read low 0.97 | locus YMR223W, strain ubp8, active compounds read low 0.994 | locus YMR231W, strain pep5, active compounds read low 0.988 | locus YMR307W, strain GAS1, active compounds read low 0.978 | locus YNL067W, strain RPL9B, active compounds read low 1.04 | locus YNL128W, strain TEP1, active compounds read low 1.03 | locus YNL153C, strain GIM3, active compounds read low 1.01 | locus YNL183C, strain NPR1, active compounds read low 0.955 | locus YNL209W, strain ssb2, active compounds read low 1 | locus YNL233W, strain BNI4, active compounds read low 1 | locus YNL248C, strain rpa49, active compounds read low 1.01 | locus YNL250W, strain rad50, active compounds read low 1.03 | locus YNL271C, strain bni1, active compounds read low 1.01 | locus YNL298W, strain CLA4, active compounds read low 0.934 | locus YNL307C, strain MCK1, active compounds read low 1 | locus YNL322C, strain KRE1 (second series), active compounds read low 0.996 | locus YNL322C, strain KRE1, active compounds read low 1 | locus YNR049C, strain mso1, active compounds read low 0.978 | locus YNR052C, strain pop2, active compounds read low 1 | locus YOL012C, strain htz1 1.06 | locus YOL147C, strain pex11, active compounds read low 1.01 | locus YOR001W, strain rrp6, active compounds read low 0.989 | locus YOR061W, strain CKA2, active compounds read low 1.01 | locus YOR069W, strain VPS5, active compounds read low 1.02 | locus YOR070C, strain gyp1, active compounds read low 0.983 | locus YOR080W, strain dia2, active compounds read low 0.997 | locus YOR083W, strain WHI5, active compounds read low 1.03 | locus YOR106W, strain vam3, active compounds read low 1 | locus YOR136W, strain idh2, active compounds read low 1.02 | locus YOR144C, strain elg1, active compounds read low 1.01 | locus YOR184W, strain ser1, active compounds read low 0.986 | locus YOR265W, strain rbl2, active compounds read low 0.992 | locus YOR270C, strain vph1, active compounds read low 0.928 | locus YOR290C, strain snf2, active compounds read low 0.931 | locus YOR316C, strain cot1, active compounds read low 1.01 | locus YPL051W, strain arl3, active compounds read low 1 | locus YPL055C, strain LGE1, active compounds read low 1.01 | locus YPL078C, strain atp4, active compounds read low 0.986 | locus YPL106C, strain sse1, active compounds read low 0.974 | locus YPL240C, strain hsp82, active compounds read low 0.979 | locus YPL241C, strain CIN2, active compounds read low 0.995 | locus YPL256C, strain CLN2, active compounds read low 0.917 | locus YPR119W, strain clb2, active compounds read low 1.01 | locus YPR141C, strain kar3, active compounds read low 1.03 | locus YPR163C, strain tif3, active compounds read low 1.01 | locus YPR167C, strain met16, active compounds read low 1.01 | strain wtn01, active compounds read low 1.04
